This note sets out measurements from PubChem BioAssay (EPA / NIEHS).

The structures appear in SMILES notation. Calls of active or inactive are those of the source. Rule for the calls: active = hit-call score of the fitted dose curve at least 0.9, where 1 is the maximum; inactive = score below 0.9.

This experiment can be described thus: ATG_M_32_CIS: Attagene CIS-FACTORIAL HepG2 Assay for M32 Transcription Factor (Internal Marker) (AID 2282949).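 Note: background control marker of the multiplexed CIS panel rather than a real target.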 Particulars: HepG2 Attagene cis-factorial M32 reporter, mRNA; actives raise or lower the signal. The method, then:
ATG_CIS is a cell-based, multiplexed-readout assay that uses HepG2, a human liver cell line, with measurements taken at 24 hours after chemical dosing in a 24-well plate.ATG_M_32_CIS is one of 52 assay component(s) measured or calculated from the ATG_CIS assay. It is designed to make measurements of mRNA induction, a form of inducible reporter, as detected with fluorescence intensity signals by Reverse transcription polymerase chain reaction (RT-PCR) and Capillary electrophoresis technology.Data from the assay component ATG_M_32_CIS was analyzed into 1 assay endpoint. This assay endpoint, ATG_M_32_CIS, was analyzed with bidirectional fitting relative to DMSO as the negative control and baseline of activity. Using a type of inducible reporter, measures of mRNA for gain or loss-of-signal activity can be used to understand the background control at the transcription factor-level as they relate to the gene . Furthermore, this assay endpoint can be referred to as a secondary readout, because this assay has produced multiple assay endpoints where this one serves a background control function. To generalize the intended target to other relatable targets, this assay endpoint is annotated to the background measurement intended target family, where the subfamily is internal marker.
Human liver HepG2 cells are transiently transfected with multiple reporter transcription units (MRTUs) in 6-well plates using FuGene 6 reagent (Roche; 3 ml FuGene/1 mg DNA). The MRTU constructs are regulated by a cis-regulating element (promoter). […] A major difference between the CIS and TRANS system is that in CIS activities of endogenous TFs are measured, whereas the TRANS assay evaluates changes in activities of exogenous, chimeric NR-Gal4 proteins. […] At the end of 24 hour incubation, total RNA was isolated using TriZol reagent (Invitrogen). The isolated RNA is then reverse-transcribed using oligo(dT) primer and Mo-MLV reverse transcriptase (Invitrogen) with DNAse I (Ambion) treatment for 30 min. The one-tenth of the produced cDNA was amplified by PCR using Taq DNA polymerase (Invitrogen) and two reporter sequence-specific primers. The PCR products were fluorescently labeled by primer extension with 6-arboxyfluorescein (6-FAM) 5'-labeled reporter sequence-specific primer (2 min at 95 C, 20 s at 68 C and 10 min at 72 C) and these products were digested with 5U of HpaI (New England Biolabs) for 2h at 37 C. The fragments were purified using Qiaquick PCR columns (Qiagen), analyzed on an ABI 3130xL genetic analyzer (Applied Biosystems) with peak positions identified by using a set of X-rhodamine (ROX)-labeled MapMarker1000 molecular weight standards (BioVentures). The raw capillary electrophoresis data was processed using Attagraph software (Attagene).
On to `CCOP(=S)(OCC)OP(=S)(OCC)OCC`, for which the call was inactive.
With `CCOc1ccc(N)cc1`, the result was inactive.
For the molecule `[Cl][Sn]([c]1ccccc1)([c]1ccccc1)[c]1ccccc1`, the outcome was inactive.
As for `O=S(=O)(c1ccc(Cl)cc1)c1cc(Cl)c(Cl)cc1Cl`, the molecule was called inactive.
In the case of `Nc1nc(N)nc(Cl)n1`, the molecule was called inactive.
Consider `O=C(O)COc1ccc(Cl)cc1`, for which the result was inactive.
For `O=c1[nH]c(=O)n(Cl)c(=O)n1Cl`, the molecule was classed as inactive.
Take `N#Cc1ccccc1N`: the call was inactive.
On the same count and under the same terms, for `O=S1(=O)OC(c2cc(Br)c(O)c(Br)c2)(c2cc(Br)c(O)c(Br)c2)c2ccccc21` the value was “inactive”; for `C=CC(Cl)CCl` (stereo not given), “inactive”.
Same read-out and setting: for `COc1nn(C(=O)NS(=O)(=O)c2ccccc2OC(F)(F)F)c(=O)n1C` the value was “inactive”; for `O=C(NC(=O)c1c(F)cccc1F)Nc1cc(Cl)c(F)c(Cl)c1F`, “inactive”; for `Nc1cccnc1`, “inactive”.
Turning to `Nc1c(Oc2ccccc2)cc(O)c2c1C(=O)c1ccccc1C2=O`, the molecule was classed as inactive.
For `CCOCn1c(-c2ccc(Cl)cc2)c(C#N)c(Br)c1C(F)(F)F`, the AC50 is 148 µM (active).
As to `CCCCCCCCCCCCN(C)C`, the molecule was called inactive.
Same read-out and setting: for `OCCCCO` the value was “inactive”.
Same read-out and setting: for `CNC(=O)O/N=C/C(C)(C)S(C)(=O)=O` the value was “inactive”; for `N#CCC#N`, “inactive”.
Consider `NC(=O)c1ccc(N)nc1`, for which the molecule was called inactive.
`BrCCCCBr`: the result was inactive.
On the same count and under the same terms, for `C=CC(=O)[O][Sn]([CH2]CCC)([CH2]CCC)[CH2]CCC` the value was “inactive”.
Consider `CN(CCCC(O)c1cccnc1)N=O` (stereo not given), for which the call was inactive.
For the molecule `CCCCOC(=O)COC(=O)c1ccccc1C(=O)OCCCC`, the molecule was called inactive.
In the case of `CCOP(=S)(OCC)Oc1ccc(Cl)cc1Cl`, the call was inactive.
In the case of `CN(C)CCN(C)C`, the result was inactive.
Consider `C=CCOC(F)(C(F)(F)F)C(F)(F)F`, for which the molecule was called inactive.
Consider `Nc1ccc(Br)cc1`, for which the result was inactive.
Same read-out and setting: for `CC(C)CP(=S)(S)CC(C)C` the value was “inactive”.
As for `Cc1cc(Cl)ccc1OC(C)C(=O)O` (stereo not given), the molecule was called inactive.
Regarding `Brc1ccc(Oc2c(Br)cc(Br)cc2Br)c(Br)c1`, the result was inactive.
The same measure, in the same setting: for `COCC(=O)N(c1c(C)cccc1C)[C@H](C)C(=O)OC` the value was “inactive”; for `C#CCOC(=O)/C=C(C)/C=C/CC(C)CCCC(C)C` (stereo not given), “inactive”.
The same measure, in the same setting: for `C=CCc1ccccc1O` the value was “inactive”.
Regarding `Cc1cccc(OP(=O)(Oc2cccc(C)c2)Oc2cccc(C)c2)c1`, the call was inactive.
`CCOP(=S)(OCC)SCS(=O)(=O)C(C)(C)C`: the call was inactive.
For `Clc1cnc(Oc2ccc(Oc3ncc(Cl)cc3Cl)cc2)c(Cl)c1`, the molecule was classed as inactive.
In the case of `CC(C)=CC1C(C(=O)OCc2cccc(Oc3ccccc3)c2)C1(C)C` (stereo not given), the molecule was classed as inactive.
For `CC(C)(c1ccc(O)c(-c2ccccc2)c1)c1ccc(O)c(-c2ccccc2)c1`, the outcome was inactive.
As to `CCCCCCCCCCCCCCC(Br)C(=O)O` (stereo not given), the AC50 is 164 µM (active).

As a reminder, the AC50 is the midpoint of the concentration-response curve, whichever way the signal moves.
